Each structure is given as a SMILES string. A number with no mark means an inactive call. Inconclusive results are not listed. The source made the active and inactive calls. Unless noted, the call rests on the fitted dose curve; in most records, active means well fitted curve in the direction sought with a large enough effect; inconclusive means small, poorly fitted or top-dose-only effect, or another doubt; inactive means no such curve, though single readings can be large; an effect the other way counts as inactive or inconclusive.

This note sets out measurements from PubChem BioAssay (NCATS).

The nature of experiment [1]: Cellular Toxicity (caspase-3) HepG2 (AID 654).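 Further: cells exposed to compound for 16 hours before reading; 0% = DMSO alone and 100% = caspase signal from 100 µM tamoxifen.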 In outline:
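Caspase 3/7 activation in HepG2 is measured as rising luminescence after a 16 hr treatment at 37 °C. Values are scaled between DMSO basal and 100 uM tamoxifen, and AC50 is fitted with the Hill equation.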

Experiment [2] can be described thus: Cellular Toxicity (caspase-3) Jurkat (AID 655).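 Further: cells exposed to compound for 16 h at 37 °C before reading.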 The settings on record: Jurkat caspase-3 activation, luminescence; caspase-3 activation: at 92.2 µM (top of the series), DMSO = 0%, tamoxifen = 100%. In outline:
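Luminescent caspase-3/7 readout (aminoluciferin substrate cleavage) in human T-cell leukemia Jurkat cells after 16 hr compound exposure. Concentration-response normalized to DMSO and 100 uM tamoxifen; AC50 by standard Hill equation.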

The nature of experiment [3]: Cellular Toxicity (caspase-3) HUV-EC-C (AID 656). In outline:
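Luminescent caspase-3/7 activation (aminoluciferin substrate cleavage) in HUV-EC-C cells after 16 hr compound exposure, 37°C. Signal normalized to DMSO basal and 100 uM tamoxifen as 100%; AC50 from concentration-response fitted with the Hill equation.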

A short description of experiment [4]: Cellular Toxicity (caspase-3) SHSY5Y (AID 657). In a few lines: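 Luminescent caspase-3/7 readout (aminoluciferin release) in SH-SY5Y cells after 16 h compound exposure in complete medium. Activity scaled between DMSO basal and 10 uM staurosporine as 100%; concentration-response fitted to Hill equation for AC50.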
Experiment [5] can be described thus: Cellular Toxicity (caspase-3) BJ (AID 658).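 Further: 0% = DMSO basal and 100% = 10 µM staurosporine.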 The settings on record: Potency: caspase-3 activation. In outline:
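qHTS, BJ fibroblasts, 1000 cells/well; 5 hr preincubation, 16 hr compound, 37 °C; Caspase-Glo 3/7 reagent, 1 hr RT; luminescence. DMSO = 0%, 10 uM staurosporine = 100%. Hill-equation AC50.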

Experiment [6] can be described thus: Cellular Toxicity (caspase-3) MRC-5 (AID 659).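 Further: 0% = DMSO basal and 100% = 10 µM staurosporine.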 In a few lines:
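MRC-5 fibroblasts, 1500/well; 16 h cpd, 37 °C; Caspase-Glo 3/7, 1 h RT; lumi read. Norm: DMSO = 0%, 10 uM staurosporine = 100%. Hill-fit AC50 from qHTS conc-response.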

Experiment [7] in a line: Cellular Toxicity (caspase-3) Mesangial (AID 660).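 Further: combined caspase 3 and 7 activity read by Caspase-Glo luminescence; cells exposed to compound for 16 h before the caspase read.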 In outline:
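Seed cells derived from normal human renal glomeruli, incubate 5 h, add compounds across concentrations and incubate 16 h at 37 °C. Caspase 3/7 activation is then quantified by luciferase light, with AC50 derived by Hill modeling.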

Experiment [8] in a line: Cellular Toxicity (caspase-3) SK-N-SH (AID 661).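 Further: 0% = DMSO basal and 100% = 10 µM staurosporine.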 In outline:
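Cells were seeded and incubated 5 hr at 37 °C, dosed with compound over a concentration range for 16 hr, then given Caspase-Glo 3/7 reagent for 1 hr at room temperature before luminescence reading.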

Experiment [9] can be described thus: Cellular Toxicity (caspase-3) H-4-II-E (AID 663).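 Further: cells exposed to compound for 16 hr before readout.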 The settings on record: Potency: caspase-3 activation. In a few lines:
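H-4-II-E rat hepatoma, 1500 cells/well, 5 hr settle at 37 °C; compound 16 hr, 37 °C, complete medium; Caspase-Glo 3/7, 20 min RT; luminescence. DMSO = 0%, 100 uM tamoxifen = 100%; Hill-equation AC50.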

Experiment [10] is described as follows: Cellular Toxicity (caspase-3) Hek293 (AID 664).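 Further: cells exposed to compound for 16 h at 37 °C before readout.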 The settings on record: HEK293 caspase-3 activation, DMSO = 0%, 100 µM tamoxifen = 100%; at 92.2 µM (top of the series). In a few lines:
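qHTS, HEK293 (human embryonic kidney), 16 h cpd exposure in complete medium. Caspase-3/7 activation = luminescence increase; normalized to DMSO/100 uM tamoxifen; Hill-fit AC50.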

Experiment [11] is described as follows: Cellular Toxicity (caspase-3) N2a (AID 665).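 Further: compound exposure lasted 16 h at 37 °C before readout.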 In a few lines:
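Caspase-3/7 activation, measured as increased luminescence from aminoluciferin release, is quantified in mouse N2a cells exposed to compounds for 16 h. Values are normalized to DMSO and 10 uM staurosporine, with AC50 derived by Hill modelling.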

A short description of experiment [12]: Cellular Toxicity (caspase-3) Renal Proximal Tubule (AID 667).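 Further: cells exposed to compound for 16 hours at 37 °C before detection; 0% = DMSO basal and 100% = 10 µM staurosporine.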 The settings on record: Potency: caspase-3 activation. In a few lines:
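Luminescent caspase 3/7 signal from peptide-aminoluciferin cleavage measures apoptosis in freshly isolated rat kidney proximal tubule cells after 16 h compound exposure. Concentration-response data are normalized to DMSO and 10 uM staurosporine, and AC50 values come from Hill equation fits.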

Experiment [13] in a line: qHTS assay for small molecule disruptors of the mitochondrial membrane potential - 1 hr assay (AID 651754; calls by dose curve; further: potency means the concentration at half of the fitted maximal effect; nearly all actives have a fitted effect of over 35% in size). In outline: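 Loss of mitochondrial potential shifts the cationic dye from red mitochondrial aggregates to green cytoplasmic monomers. Cells (HepG2) are treated with compound for 1 hr before a 30 min dye incubation at 37C.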
(qHTS replaces the single test concentration by a dilution series.)

The target of experiment [14] is Tumor necrosis factor (Homo sapiens) (UniProt P01375). Kind of experiment: qHTS assay to identify small molecules that stimulate Tumor Necrosis Factor-alpha (TNF-alpha) secretion (AID 651757; active means well fitted curve in the direction sought with a large enough effect in the signal ratio; the % refers to the signal ratio; further: 0% is about no effect). In a few lines:
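Human monocytic THP-1 cells are plated, treated with compound and held at 37 C for 17 hrs. Labeled anti-TNF-alpha antibody mixture is then added; after 3 hr at room temperature, TR-FRET signal reports secreted TNF-alpha.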

Experiment [15] in a line: qHTS assay to identify small molecules that stimulate interleukin-8 (IL-8) secretion (AID 651758; active means well fitted activation curve with a large enough effect in the signal ratio; the % refers to the signal ratio; further: 0% is about no effect). In outline:
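Compounds are added to THP-1 cells (2000 per well) and left 16 hrs at 37 C. A labeled anti-IL-8 antibody pair is then added, and IL-8 secretion is measured by time-resolved FRET after 1-3 hrs at room temperature.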

Experiment [16] is described as follows: qHTS assay for environmental chemicals that activate the Aryl hydrocarbon Receptor (AhR) signaling pathway (AID 651777). Further: potency means the concentration at half of the fitted maximal effect; nearly all actives have a fitted effect of over 15% in size. The following applies: 1A2-DRE human hepatoma cells, luciferase, 24 h; activation: hits give high values. In a few lines: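 Human hepatoma 1A2-DRE cells, stably carrying a dioxin response element and CYP1A2 promoter driving luciferase, were exposed to compounds for 24 hr at 37 C and 5% CO2. Luciferase signal was then read after 30 min One-Glo at room temperature.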

Experiment [17] deals with Peroxisome proliferator-activated receptor alpha (Homo sapiens) (UniProt Q07869). Description: qHTS assay for small molecule agonists of the peroxisome proliferator-activated receptor alpha (PPARalpha) signaling pathway (AID 651778). Further: % of control where 0% means no effect. The following applies: PathHunter PPARalpha complementation, chemiluminescence, 6 h; max response: hits give high values. In a few lines:
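Enzyme-fragment complementation assay in which ligand-bound PPARalpha translocates and forms an active enzyme that generates chemiluminescence. Cells were plated overnight, exposed to compound for 6 hr at 37 C, and then given detection reagent for 60 min at room temperature.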

Experiment [18] deals with Nuclear receptor ROR-gamma (Homo sapiens) (UniProt P51449). Description: qHTS assay for small molecule antagonists of the retinoid-related orphan receptor gamma (ROR-gamma) signaling pathway (AID 651802).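 Further: CHO cells with doxycycline-induced ROR-gamma expression; on the % scale 0 is the no-effect control and ±100 the full control effect; nearly all actives have a fitted effect of over 60% in size.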 In outline: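 Steps: cells dispensed; compound or DMSO transferred by pin tool; doxycycline added to induce the ROR response element-driven luciferase; plates held 16hr at 37C; ONE-Glo added and luminescence measured.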
Nuclear receptor ROR-gamma (Homo sapiens), sequence (P51449 whole entry, looked up): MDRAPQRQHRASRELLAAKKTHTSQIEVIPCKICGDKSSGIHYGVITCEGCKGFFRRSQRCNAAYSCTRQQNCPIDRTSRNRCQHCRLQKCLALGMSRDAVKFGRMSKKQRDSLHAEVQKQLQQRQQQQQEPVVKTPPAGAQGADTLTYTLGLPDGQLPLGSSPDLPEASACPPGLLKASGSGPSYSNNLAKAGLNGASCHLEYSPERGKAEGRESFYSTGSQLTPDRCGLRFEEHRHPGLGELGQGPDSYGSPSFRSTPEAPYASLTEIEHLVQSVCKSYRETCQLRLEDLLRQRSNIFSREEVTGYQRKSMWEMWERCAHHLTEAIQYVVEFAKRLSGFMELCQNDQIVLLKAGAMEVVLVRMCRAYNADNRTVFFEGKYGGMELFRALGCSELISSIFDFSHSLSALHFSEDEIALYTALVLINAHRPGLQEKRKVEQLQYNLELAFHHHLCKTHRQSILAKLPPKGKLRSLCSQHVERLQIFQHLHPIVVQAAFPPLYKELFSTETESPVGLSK

The nature of experiment [19]: qHTS assay for small molecule agonists of the antioxidant response element (ARE) signaling pathway measured by Nrf2-dependant transcriptional activity - cell viability counter screen (AID 720653; active means well fitted curve in the direction sought with a large enough effect in the repeat runs; an effect the other way counts as inactive or inconclusive; further: on the % scale 0 is the no-effect control and ±100 the full control effect). The settings on record: ARE-bla HepG2 viability, CellTiter-Glo ATP luminescence, 16 h; max response: hits give low values. In a few lines:
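ARE-bla HepG2 cells treated with compounds for 16 h at 37C; this counter screen measures viability as intracellular ATP by CellTiter-Glo luminescence after 30 min at room temperature.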

Experiment [20] can be described thus: qHTS assay for cell viability of HEK293 cells (AID 743288). Further: on the % scale 0 is the no-effect control and ±100 the full control effect; nearly all actives have a fitted effect of over 50% in size. The settings on record: ATP luminescence (CellTiter-Glo), 18 h; max response: hits give low values. In a few lines:
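ATP luminescence (CellTiter-Glo) reports metabolically competent cell number after parental HEK293 cells, 2,000/well, were treated with DMSO-dissolved compounds for 18 h at 37 C; reagent incubation 30 min, room temperature.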

Peroxisome proliferator-activated receptor alpha (Homo sapiens), sequence (Q07869 whole entry, looked up, the tested form may be a part): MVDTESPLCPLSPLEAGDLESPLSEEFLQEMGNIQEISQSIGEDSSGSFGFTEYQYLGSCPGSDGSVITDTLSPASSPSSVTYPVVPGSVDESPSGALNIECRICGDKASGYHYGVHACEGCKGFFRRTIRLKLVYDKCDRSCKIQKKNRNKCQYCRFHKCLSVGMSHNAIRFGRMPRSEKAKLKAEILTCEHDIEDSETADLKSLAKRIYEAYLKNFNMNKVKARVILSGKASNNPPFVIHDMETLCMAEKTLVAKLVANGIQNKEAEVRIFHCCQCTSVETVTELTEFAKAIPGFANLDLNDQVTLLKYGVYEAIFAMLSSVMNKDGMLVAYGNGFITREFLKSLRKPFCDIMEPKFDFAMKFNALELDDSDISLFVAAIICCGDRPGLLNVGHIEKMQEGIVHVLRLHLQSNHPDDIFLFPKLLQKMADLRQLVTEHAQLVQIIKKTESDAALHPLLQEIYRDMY
Tumor necrosis factor (Homo sapiens), sequence (P01375 whole entry, looked up): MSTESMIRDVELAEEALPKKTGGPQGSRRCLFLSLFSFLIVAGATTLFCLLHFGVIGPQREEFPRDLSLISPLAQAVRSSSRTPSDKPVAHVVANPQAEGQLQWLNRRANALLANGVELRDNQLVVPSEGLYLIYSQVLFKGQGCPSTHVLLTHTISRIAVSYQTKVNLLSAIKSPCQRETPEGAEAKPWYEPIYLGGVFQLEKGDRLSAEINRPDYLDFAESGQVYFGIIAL

Take `O=C(O)c1cc(N=Nc2ccc([N+](=O)[O-])cc2)ccc1O`: the Potency result in experiment [1], in [2], in experiment [3], in [4], in experiment [5] and in experiment [9] was “inactive” in each case. Also, the Potency entry in [12], in experiment [14], in experiment [15] and in [18] was “inactive” in each case. For the same compound, the result in experiment [6], in experiment [7], in experiment [8] and in experiment [11] was inactive. For the same compound, the caspase-3 activation in [10] was -10.9%. Besides, the values for the Potency in experiment [13] and in experiment [16] were 37.6 µM (active) and 4.47 µM (active), respectively. Further, the max response in experiment [17] is -12.2%; in experiment [19], -5.1%; in experiment [20], 6.02%.
